USP10 inh = human USP10 deubiquitinase inhibition | Q14694 | purified USP10, Ub-rhodamine fluorescence, 60 min | inhibition, % at 20 µM | 1.1% of 47,000 active | AID 1645856
USP8 inh = blocks human USP8 ubiquitin-rhodamine cleavage | inhibition, % at 20 µM | 4.2% of 47,000 active | purified USP8, Ub-rhodamine cleavage fluorescence, 30 min | P40818
USP30 inh = inhibitors of human USP30 deubiquitinase. Q70CQ3. purified USP30, Ub-rhodamine cleavage fluorescence. inhibition, % at 25 µM. 5.3% of 47,000 active
Target sequence (Q70CQ3 whole entry, looked up): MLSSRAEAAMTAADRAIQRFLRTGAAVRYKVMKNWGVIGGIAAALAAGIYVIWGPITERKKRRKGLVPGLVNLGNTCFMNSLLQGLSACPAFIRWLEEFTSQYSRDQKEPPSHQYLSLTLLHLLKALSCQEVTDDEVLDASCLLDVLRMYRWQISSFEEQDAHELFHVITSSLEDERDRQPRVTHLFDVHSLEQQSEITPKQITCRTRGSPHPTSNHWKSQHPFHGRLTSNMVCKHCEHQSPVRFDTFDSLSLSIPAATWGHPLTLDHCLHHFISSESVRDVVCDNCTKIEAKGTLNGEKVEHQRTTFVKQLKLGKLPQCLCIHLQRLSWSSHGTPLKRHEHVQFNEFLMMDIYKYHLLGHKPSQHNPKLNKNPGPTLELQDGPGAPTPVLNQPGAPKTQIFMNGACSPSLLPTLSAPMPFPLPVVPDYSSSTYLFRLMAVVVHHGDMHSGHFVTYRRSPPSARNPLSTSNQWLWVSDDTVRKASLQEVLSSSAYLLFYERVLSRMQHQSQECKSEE
USP17 inh = inhibitors of human USP17 deubiquitinase. AID 1645855. purified USP17, Ub-rhodamine cleavage fluorescence, 3 h. 6.5% of 47,000 active. inhibition, % at 50 µM. A8MUK1
USP28 inh = human USP28 deubiquitinase inhibition; Q96RU2; purified USP28, Ub-rhodamine cleavage fluorescence, 30 min; inhibition, % at 25 µM; 3% of 47,000 active
Numbers stand for hits; n = inactive; x = no result given. A selection: hits, their analogues and other compounds. The true share with any hit is near 14%. Rule as the data show it: active = inhibition above about 30%; inactive = the rest.

SMILES	USP10 inh	USP8 inh	USP30 inh	USP17 inh	USP28 inh
CC(=O)N1CC2(CCCCC2)c2cc(C(=O)N(C)C3CCN(C)C3)ccc21 (configuration not stated)	n	n	n	n	n
CN1c2ccc(Cl)cc2C(=O)NC12CCN(C(=O)Nc1ccccc1)CC2	n	n	n	n	n
CCn1c(Cn2cccn2)nc2cc(NC(=O)c3ccccc3C)ccc21	n	n	n	n	46.1
CC(=O)N[C@@]12CN(CC(=O)Nc3cccc(C)c3C)CC[C@@H]1[C@@H](c1ccccc1)N(C(C)=O)C2	n	n	n	n	n
COc1ccc(CNC(=O)NCc2nnnn2-c2ccccc2)cc1OC	n	n	n	n	n
O=C(CC1c2ncccc2C(=O)N1c1ccc(F)cc1)NCc1ccccc1 (configuration not stated)	n	n	n	n	n
Cc1cc(NC(=O)Cn2cnc3c(oc4ccccc43)c2=O)no1	n	n	x	72	x
COc1ccc(NC(=O)c2ccc3ccnc(N4CCN(c5ccc(OC)cc5)CC4)c3c2)cc1	n	n	n	47	n
O=C(Nc1cc(-c2ccccc2)nn1CCO)C1CCCC1	n	n	n	n	n
CC(C)C(=O)N1CCc2[nH]c3ccccc3c2C1	n	n	n	n	n
CCn1ccc2c(cc(C(=O)Nc3cccc(F)c3)n2C)c1=O	n	n	n	39	43
O=C1C[C@@H](O)[C@H](O)[C@@]23O[C@@]12C1(Oc2cccc4cccc(c24)O1)[C@@H]1O[C@@H]1[C@@H]3O	n	n	n	81	46
CC(C)N1C[C@@H]2C[C@H](NS(=O)(=O)c3ccccc3)CN2Cc2ccccc21	n	n	n	n	n
CCN1CCc2nc(NC(=O)COc3ccc4ccccc4c3)sc2C1	n	n	n	n	n
O=c1[nH]c(=O)n(-c2ccccc2)c2c1CN(C1CCCC1)CN2	n	n	n	n	n
CCc1ccccc1OCC(=O)Nc1ccc2nc(C)sc2c1	n	n	n	x	n
Cc1ccc(Cl)cc1-n1ncc2c1ncn1nc(C3CCCCC3)nc21	n	70.0	n	34.2	n
Cn1c(=O)n([C@@H](Cc2ccccc2)C(=O)N2CCCCC2)c(=O)c2ccccc21	n	n	n	n	n
O=C(Nc1ccc2c(c1)OCO2)C1CC(=O)N(CCc2ccccc2)C1 (configuration not stated)	n	56	n	44	n
COc1ccc(C(=O)Nc2ccc(O)cc2C(=O)O)cc1OC	n	33	32	n	n
COC(=O)c1cc(NC(=O)Nc2ccc(OC(F)(F)F)cc2)ccc1N1CCOCC1	n	n	n	n	32.4
CC(C)NC(=O)N1CCC2(CC1)CN(c1cccnc1)c1ccccc12	n	n	n	n	n
CCOc1ccccc1NC(=O)CSc1nnc2c3cc(-c4ccccc4)nn3ccn12	n	n	x	n	x
COc1ccc(-c2onc(C)c2C)cc1S(=O)(=O)Nc1ccc(-c2ccno2)cc1	n	n	n	n	n
CCc1nc(N2CCCC2=O)sc1C(=O)Nc1cccc(C(C)=O)c1	n	n	n	n	52.3
SMILES	USP10 inh	USP8 inh	USP30 inh	USP17 inh	USP28 inh
CCOc1ccc(CCNC(=O)c2cccc3c2C(=O)N(c2ccc(OC)cc2)C3)cc1OCC	n	n	n	n	n
O=C(Nc1ccccc1C(=O)NC1CCSC1)c1ccc([N+](=O)[O-])cc1 (configuration not stated)	n	n	45.1	46.1	n
Cc1ccn2cc(CCNS(=O)(=O)c3cc([N+](=O)[O-])ccc3C)nc2c1	n	n	n	x	n
C[C@H]1O[C@H](O[C@H]2CC[C@H](n3ccc(NC(=O)c4ccc(NC(=O)[C@@](C)(N)CO)cc4)nc3=O)O[C@@H]2C)[C@H](O)[C@@H](O)[C@@H]1N(C)C	n	n	n	n	n
CCC(C(=O)Nc1ccccc1)n1nc(-c2ccccc2)cc(NC(=O)C(C)C)c1=O (configuration not stated)	n	n	n	n	n
O=C(c1ccc(COc2cccc3ccccc23)o1)N1CCC(Cc2ccccc2)CC1	n	n	n	68	n
O=C(Nc1cccc(N2CCCS2(=O)=O)c1)c1cccc(C(F)(F)F)c1	n	n	n	n	n
C[C@]12C(=O)N(C3CCCC3)CC(=O)N1CC(c1ccc(Cl)cc1)c1c2[nH]c2ccccc12 (some centres not stated)	n	n	n	n	n
O=S(=O)(c1ccc2c(c1)OCCCO2)N1CCN(Cc2nc3ccccc3s2)CC1	n	n	n	n	n
CCOC(=O)c1cc2c(ccn2C)n1CC(=O)N(Cc1ccccc1)c1ccccc1	n	55.3	n	n	n
O=C(c1csc2ccccc12)N1CCN(c2ccc(Cl)c(Cl)c2)CC1	n	n	33	n	n
Cc1ccc(Cc2nc(-c3cccc(-c4ccn[nH]4)c3)no2)cc1	n	n	n	n	45.4
Cc1ccc(S(=O)(=O)NC(=O)N(Cc2ccc3c(c2)CCO3)C2CC2)cc1	n	n	n	n	n
COc1ccc(OC)c(NC(=O)Cn2c(=O)n(C3CCCCC3)c(=O)c3ccccc32)c1	43	n	n	n	n
Cc1nc(SCC(=O)Nc2cccc(Cl)c2)c2sc3nc4c(cc3c2n1)COC(C)(C)C4	n	n	32.1	33.7	n
COc1ccc(-c2cc(C(F)F)n3ncc(C(=O)N(C)Cc4cnn(C)c4C)c3n2)cc1	n	n	n	n	n
CC1(C)Cc2nc3sc4c(=O)n(CC(=O)NCc5ccccc5)cnc4c3cc2CO1	n	n	n	53.5	n
CC(=O)N1CCc2ncn(C(C)C)c2C1C(=O)N1CCN(c2ccccc2)CC1 (configuration not stated)	n	n	n	n	n
O=C(Cn1c(CSc2ccccc2)nc2ccccc21)Nc1ccccc1F	n	51	n	n	65
CC(C)n1ncc2c(C(=O)NCCc3ccc(Cl)cc3)cc(C3CC3)nc21	n	n	n	n	38
Cc1nc(-c2noc(-c3cccc(F)c3)n2)cn1CC(=O)Nc1ccccc1	62.3	38.2	n	n	n
O=C(NCc1ccc(F)cc1)c1cn(CC2CCCO2)cc2c(=O)n(-c3ccccc3)nc1-2 (configuration not stated)	n	n	n	n	n
CCc1ccc(NC(=O)Cc2nc(-c3ccc(O)cc3O)cs2)cc1	n	n	x	38	x
Cc1ccc(NS(=O)(=O)c2cc(C(=O)NCc3ccncc3)ccc2C)c(C)c1	n	n	n	n	n
COc1ccc(C(=O)Nc2cc(-c3ccccn3)no2)cn1	n	n	n	n	62.5
SMILES	USP10 inh	USP8 inh	USP30 inh	USP17 inh	USP28 inh
CC(=O)Nc1ccc(NC(=O)c2cc(-c3cc(C)cc(C)c3O)n[nH]2)cc1	n	n	62.2	35.0	45.5
COc1ccc(CNC(=O)[C@H](C)N2C(=O)N3CCc4c([nH]c5ccc(OC)cc45)[C@@]3(C)C2=O)cc1	n	n	n	50	33
COc1ccc(-c2cc(C)no2)cc1S(=O)(=O)Nc1ccc(-c2ccno2)cc1	n	59	n	n	n
CC(C)CC(=O)N1CCC(c2nc3c(nnn3Cc3ccccc3)c(=O)[nH]2)CC1	n	n	n	n	n
Cc1cc(O)ccc1NC(=O)CC(NCCc1ccccc1)C(=O)O (configuration not stated)	n	30.8	n	n	n
CC(C)n1ncc2c(C(=O)NCCc3cccc(Cl)c3)cc(C3CC3)nc21	n	n	n	x	37
COc1ccc(-c2nc(SCC(=O)Nc3ccc(C(C)=O)cc3)n[nH]2)cc1	n	n	n	53.6	n
O=c1c(NCc2ccccc2Cl)nccn1Cc1ccc(F)cc1	n	n	30.3	n	30.1

Source: PubChem BioAssay (Buhrlage Lab, Dana-Farber Cancer Institute and Novartis Institutes for BioMedical Research (Cambridge, Mass))
